For 26 molecules, growth yield results are on record in the supplement of paper PMC8007513.

The test has as its system Trichoderma virens ATCC 9645. Put plainly: growth yield (OD600) with compound + IPBC relative to untreated control; higher = less growth inhibition. The note with it: compound concentration: 100 uM, IPBC concentration: 200 ng/ml. In short, it runs like this: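 A biocide at 200 ng ml^−1 was co-applied to some wells, and library compounds were present in all test wells at 100 μM final. The wells held 100 μl of Trichoderma virens ATCC 9645 spores at 15,000 spores ml^−1 in potato dextrose broth, grown at 30 °C in 96-well plates, with OD600 read at 40 h and 72 h. Results are relative growth against the control without either agent, averaged across duplicate screens.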

Each structure is given as a SMILES string. Where a name gives a salt, the structure may show the parent alone. ± gives the standard error. The whole screen tested about 1,300 compounds, of which about 130 (10%) showed an effect of 50% or more. For the sample, strong results were picked, then their nearest neighbours and some compounds at random.

Take `CCn1cc(C(=O)O)c(=O)c2ccc(C)nc21` [Nalidixic acid sodium salt] + CCCCNC(=O)OCC#CI [3-iodo-2-propynyl butylcarbamate (IPBC)]: the growth yield runs as follows: (40 h) 49.2 ± 1.6%; (72 h) 100 ± 2.1%.
For the molecule `CCn1cc(C(=O)O)c(=O)c2cnc(N3CCCC3)nc21` [Piromidic acid] + CCCCNC(=O)OCC#CI [3-iodo-2-propynyl butylcarbamate (IPBC)], the growth yield is, setting by setting: (40 h) 99.9 ± 14%; (72 h) 99.5 ± 5.3%.
For the molecule `CCn1cc(C(=O)O)c(=O)c2cnc(N3CCNCC3)nc21` [Pipemidic acid] + CCCCNC(=O)OCC#CI [3-iodo-2-propynyl butylcarbamate (IPBC)], the growth yield reads like this: (40 h) 85.1 ± 3.2%; (72 h) 90.1 ± 3%.
Regarding `COc1ccc(C(CN(C)C)C2(O)CCCCC2)cc1` (configuration not stated) [Venlafaxine] + CCCCNC(=O)OCC#CI [3-iodo-2-propynyl butylcarbamate (IPBC)], the growth yield runs as follows: (40 h) 85.6 ± 4.3%; (72 h) 89 ± 3%.
Turning to `CC(C(=O)O)c1ccc2c(c1)[nH]c1ccc(Cl)cc12` (configuration not stated) [Carprofen] + CCCCNC(=O)OCC#CI [3-iodo-2-propynyl butylcarbamate (IPBC)], the growth yield by setting is: (40 h) 33.2 ± 0.16%; (72 h) 68.3 ± 1.1%.
Taken in the same sequence, the figures for `CC(C(=O)O)c1ccc(C(=O)c2cccs2)cc1` (configuration not stated) [Suprofen] + CCCCNC(=O)OCC#CI [3-iodo-2-propynyl butylcarbamate (IPBC)] were 86.6 ± 14% and 89.1 ± 8.6%.
For `CC(C)Cc1ccc([C@H](C)C(=O)O)cc1` [S-(+)-ibuprofen] + CCCCNC(=O)OCC#CI [3-iodo-2-propynyl butylcarbamate (IPBC)], the growth yield runs as follows: (40 h) 70.68 ± 0.16%; (72 h) 96.7 ± 1.7%.
Taken in the same sequence, the figures for `CC(C)(C)NC[C@H](O)COc1cccc2c1CCCC2=O` [(-) -Levobunolol hydrochloride] + CCCCNC(=O)OCC#CI [3-iodo-2-propynyl butylcarbamate (IPBC)] were 97.8 ± 16% and 99.2 ± 11%.
For `c1ccc(C2CN3CCSC3=N2)cc1` (configuration not stated) [Tetramisole hydrochloride] + CCCCNC(=O)OCC#CI [3-iodo-2-propynyl butylcarbamate (IPBC)], the growth yield by setting is: (40 h) 87.8 ± 9.1%; (72 h) 93.1 ± 4.8%.
Taken in the same sequence, the figures for `COc1ccc(CCN2CCC(Nc3nc4ccccc4n3Cc3ccc(F)cc3)CC2)cc1` [Astemizole] + CCCCNC(=O)OCC#CI [3-iodo-2-propynyl butylcarbamate (IPBC)] were 5.08% and 4.3 ± 0.32%.
For the molecule `CN(c1nccc(=O)[nH]1)C1CCN(c2nc3ccccc3n2Cc2ccc(F)cc2)CC1` [Mizolastine] + CCCCNC(=O)OCC#CI [3-iodo-2-propynyl butylcarbamate (IPBC)], the growth yield was determined as 70.2 ± 3.2% (40 h) and 88.1 ± 4.8% (72 h).
On to `Clc1ccc(Cn2c(CN3CCCC3)nc3ccccc32)cc1` [Clemizole hydrochloride] + CCCCNC(=O)OCC#CI [3-iodo-2-propynyl butylcarbamate (IPBC)], for which the growth yield by setting is: (40 h) 73.5 ± 1.4%; (72 h) 98.5 ± 1.4%.
Taken in the same sequence, the figures for `CC(C)NCC(O)COc1ccc(CCOCC2CC2)cc1` (configuration not stated) [Betaxolol hydrochloride] + CCCCNC(=O)OCC#CI [3-iodo-2-propynyl butylcarbamate (IPBC)] were 90.2 ± 11% and 99.4 ± 4.2%.
Turning to `NC[C@H]1O[C@H](O[C@H]2[C@H](O[C@@H]3O[C@H](CO)[C@@H](O)[C@H]3O)[C@@H](O)[C@H](N)C[C@@H]2N)[C@H](N)[C@@H](O)[C@@H]1O` [Ribostamycin sulfate salt] + CCCCNC(=O)OCC#CI [3-iodo-2-propynyl butylcarbamate (IPBC)], the growth yield reads like this: (40 h) 91.5 ± 6.3%; (72 h) 96.1 ± 3.4%.
For the molecule `Cc1cccn2c(=O)c(-c3nnn[nH]3)cnc12` [Pemirolast potassium] + CCCCNC(=O)OCC#CI [3-iodo-2-propynyl butylcarbamate (IPBC)], the growth yield was 72.7 ± 1.9% (40 h) and 84.4 ± 2% (72 h).
For the molecule `O=C1CN(/N=C/c2ccc(-c3ccc([N+](=O)[O-])cc3)o2)C(=O)N1` [Dantrolene sodium salt] + CCCCNC(=O)OCC#CI [3-iodo-2-propynyl butylcarbamate (IPBC)], the growth yield runs as follows: (40 h) 103 ± 3.8%; (72 h) 104 ± 3.1%.
Taken in the same sequence, the figures for `CCCCC(CC)CNC(=N)NC(=N)NCCCCCCNC(=N)NC(=N)NCC(CC)CCCC` (configuration not stated) [Alexidine dihydrochloride] + CCCCNC(=O)OCC#CI [3-iodo-2-propynyl butylcarbamate (IPBC)] were 2.5415 ± 3.6e-15% and 2.94 ± 0.21%.
Take `Cn1c(=O)c2c(ncn2CC(=O)O)n(C)c1=O` [Acefylline] + CCCCNC(=O)OCC#CI [3-iodo-2-propynyl butylcarbamate (IPBC)]: the growth yield (40 h) was determined as 90.1 ± 2.1% and the growth yield (72 h) came out at 91.1 ± 2%.
In the case of `NCC(CC(=O)O)c1ccc(Cl)cc1` (racemic) [Baclofen (R,S)] + CCCCNC(=O)OCC#CI [3-iodo-2-propynyl butylcarbamate (IPBC)], the growth yield is, setting by setting: (40 h) 96.1 ± 4%; (72 h) 96.8 ± 3.2%.
Taken in the same sequence, the figures for `O=C(O)c1cccnc1` [Niacin] + CCCCNC(=O)OCC#CI [3-iodo-2-propynyl butylcarbamate (IPBC)] were 105 ± 1.9% and 102.8 ± 0.84%.
On to `O=C(Oc1cccc2cccnc12)c1ccccc1` [Benzoxiquine] + CCCCNC(=O)OCC#CI [3-iodo-2-propynyl butylcarbamate (IPBC)], for which the growth yield came to 36.4 ± 0.48% (40 h) and 65.5 ± 0.73% (72 h).
Taken in the same sequence, the figures for `CC(=O)Oc1ccccc1C(=O)Oc1ccccc1C(=O)O` [Acetylsalicylsalicylic acid] + CCCCNC(=O)OCC#CI [3-iodo-2-propynyl butylcarbamate (IPBC)] were 85 ± 1.8% and 89.7 ± 2.2%.
As for `Fc1ccc([C@@H]2CCNC[C@H]2COc2ccc3c(c2)OCO3)cc1` [Paroxetine Hydrochloride] + CCCCNC(=O)OCC#CI [3-iodo-2-propynyl butylcarbamate (IPBC)], the growth yield reads like this: (40 h) 68 ± 4.8%; (72 h) 92.5 ± 2.5%.
Taken in the same sequence, the figures for `O=C(O)CNC(=O)C(CS)Cc1ccccc1` (configuration not stated) [Thiorphan] + CCCCNC(=O)OCC#CI [3-iodo-2-propynyl butylcarbamate (IPBC)] were 88.16 ± 0.48% and 90%.
In the case of `C/C(=C(\CCOP(=O)(O)O)SC(=O)c1ccccc1)N(C=O)Cc1cnc(C)nc1N` [Benfotiamine] + CCCCNC(=O)OCC#CI [3-iodo-2-propynyl butylcarbamate (IPBC)], the growth yield is, setting by setting: (40 h) 89.6 ± 4.1%; (72 h) 90.3 ± 3.7%.
Taken in the same sequence, the figures for `COc1cc(C)nc(-n2nc(C)cc2OC)n1` [Epirizole] + CCCCNC(=O)OCC#CI [3-iodo-2-propynyl butylcarbamate (IPBC)] were 92.3 ± 7.5% and 101 ± 6.2%.
